Source: the supplement of paper PMC10338343
± gives the standard deviation.

Columns and labels:
[1] = system: MILI (PIWIL2) piRISC loaded with piRNA #1 (26 nt); test: pre-steady-state target cleavage rate (min^-1); guide: piRNA #1 5'p-UGAGGUAGUAGGUUGUAUAGUAUCCA; higher = faster piRNA-guided slicing of the target; conditions: auxiliary factor: 500 nM mouse GTSF1
In short: (§1)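 Cleave-'n-Seq: 1 nM active affinity-purified piRISC with one synthetic guide and 0.1 nM transcribed, DNA-blocked target RNA library were mixed, with or without 500 nM GTSF1 partner protein, in HEPES–potassium acetate buffer at 33 °C for 0–8 or 0–960 min. Uncleaved targets were sequenced and normalised to depth and to weakly complementary targets, three trials were pooled, and k3 was capped at 0.0001 min^-1. The pre-steady-state cleavage rate was fitted […].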

[2] = system: EfPiwi piRISC loaded with piRNA #1 (26 nt); test: pre-steady-state target cleavage rate (min^-1); auxiliary factor: 500 nM Ephydatia muelleri Gtsf1; guide: piRNA #1 5'p-UGAGGUAGUAGGUUGUAUAGUAUCCA; MIWI and MILI are mouse PIWI proteins and EfPiwi is from a freshwater sponge; tags in brackets are library labels; higher = faster piRNA-guided slicing of the target
In short: as §1

Question: For GGAGUGCAUACUAUACAACCUACUACCACA, which “pre-steady-state target cleavage rate” value [1] is on record?
Answer: The value was 0.124 ± 0.013.

Question: And the “pre-steady-state target cleavage rate” value [2]?
Answer: Its value is 0.00342 ± 0.0028.

Question: How did the “pre-steady-state target cleavage rate” value [1] turn out when GGAGAGGAUACUAUACAACCUAGCUACCUCA was run?
Answer: Its value is 0.0538 ± 0.0062.

Question: And the “pre-steady-state target cleavage rate” value [2]?
Answer: Its value is 0.0038 ± 0.0017.

Question: Which results are given for GGAGACCAUACAAUACAUCCUACUACCUCA?
Answer: pre-steady-state target cleavage rate [1]: 0.209 ± 0.025; pre-steady-state target cleavage rate [2]: 0.00484 ± 0.003

Question: With GGAGACGAUACUAUACAACGUUCUACCUCA as the sequence, how does the “pre-steady-state target cleavage rate” value [1] read?
Answer: Its value is 0.00469 ± 0.0024.

Question: And the “pre-steady-state target cleavage rate” value [2]?
Answer: The value was 0.00329 ± 0.0013.

Question: Which results are given for GGAGAGGAUACUUUACAACGUACUACCUCA?
Answer: pre-steady-state target cleavage rate [1]: 0.018 ± 0.0029; pre-steady-state target cleavage rate [2]: 0.00409 ± 0.0016

Question: GGAGACGAUAGCUAUACAACCUACUACCUCA was tested. Which “pre-steady-state target cleavage rate” value [1] did it give?
Answer: The value was 0.0779 ± 0.0075.

Question: And the “pre-steady-state target cleavage rate” value [2]?
Answer: Its value is 0.0112 ± 0.0049.

Question: “GGAGACCAUACUAUACAACCUACUACCUCG [g2:g23:cont:t1G]” was tested. Which “pre-steady-state target cleavage rate” value [1] did it give?
Answer: Its value is 0.195 ± 0.017.

Question: What about the “pre-steady-state target cleavage rate” value [2] of the same sequence?
Answer: The value was 0.0177 ± 0.0074.

Question: For GGAGAGGAUACUAUACAACCUACAUCCUCA, which “pre-steady-state target cleavage rate” value [1] is on record?
Answer: The value was 0.00373 ± 0.0031.

Question: What about the “pre-steady-state target cleavage rate” value [2] of the same sequence?
Answer: Its value is 0.00358 ± 0.0016.

Question: GGAGUCGAUACUAUACAACGUACUACCUCA was tested. Which “pre-steady-state target cleavage rate” value [1] did it give?
Answer: The value was 0.0256 ± 0.0024.

Question: And the “pre-steady-state target cleavage rate” value [2]?
Answer: Its value is 0.00501 ± 0.0019.

Question: How did the “pre-steady-state target cleavage rate” value [1] turn out when GGAGACGAUACUAUACAACCUUCUACCUCA was run?
Answer: The value was 0.0098 ± 0.0026.

Question: What about the “pre-steady-state target cleavage rate” value [2] of the same sequence?
Answer: The value was 0.00729 ± 0.0029.

Question: Which results are given for GGAGACGAAACAAUACAACCUACUACCUCA?
Answer: pre-steady-state target cleavage rate [1]: 0.167 ± 0.026; pre-steady-state target cleavage rate [2]: 0.00789 ± 0.0038

Question: For GGAGAGGAUACUAUACAACCUCACUACCUCA, which “pre-steady-state target cleavage rate” value [1] is on record?
Answer: The value was 0.00456 ± 0.0027.

Question: And the “pre-steady-state target cleavage rate” value [2]?
Answer: Its value is 0.00378 ± 0.0026.

Question: How did the “pre-steady-state target cleavage rate” value [1] turn out when GGAGACCAUACUAUACAACCUAUCUACCUCA was run?
Answer: Its value is 0.0997 ± 0.014.

Question: And the “pre-steady-state target cleavage rate” value [2]?
Answer: Its value is 0.00419 ± 0.0028.

Question: How did the “pre-steady-state target cleavage rate” value [1] turn out when GGAGACCAUACUAUACAAGCUAGUACCUCA was run?
Answer: The value was 0.0775 ± 0.016.

Question: And the “pre-steady-state target cleavage rate” value [2]?
Answer: Its value is 0.0032 ± 0.0027.

Question: With GGAGUGGAUCCUAUACAACCUACUACCUCA as the sequence, how does the “pre-steady-state target cleavage rate” value [1] read?
Answer: The value was 0.156 ± 0.027.

Question: What about the “pre-steady-state target cleavage rate” value [2] of the same sequence?
Answer: Its value is 0.111 ± 0.058.

Question: Which “pre-steady-state target cleavage rate” value [1] does the source give for GGAGUGGAUACUAUACAACACUACUACCUCA here?
Answer: The value was 0.00621 ± 0.0026.

Question: And the “pre-steady-state target cleavage rate” value [2]?
Answer: Its value is 0.00629 ± 0.003.

Question: How did the “pre-steady-state target cleavage rate” value [1] turn out when “GGAGACCAUACUAUACAACCUACUACCUCC [g2:g23:cont:t1C]” was run?
Answer: The value was 0.187 ± 0.017.

Question: And the “pre-steady-state target cleavage rate” value [2]?
Answer: Its value is 0.0109 ± 0.0042.

Question: GGAGUGGAUACUAUACAACCUACUCACCUCA was tested. Which “pre-steady-state target cleavage rate” value [1] did it give?
Answer: The value was 0.166 ± 0.02.

Question: What about the “pre-steady-state target cleavage rate” value [2] of the same sequence?
Answer: Its value is 0.00247 ± 0.0014.

Question: Which results are given for GGAGACCAUACUAUACAACCUACUACACUCA?
Answer: pre-steady-state target cleavage rate [1]: 0.204 ± 0.027; pre-steady-state target cleavage rate [2]: 0.00487 ± 0.0033

Question: Which “pre-steady-state target cleavage rate” value [1] does the source give for GGAGUGGAUACUAAACUACCUACUACCUCA here?
Answer: The value was 0.172 ± 0.011.

Question: And the “pre-steady-state target cleavage rate” value [2]?
Answer: The value was 0.00956 ± 0.0047.

Question: For GGAGACGAUACUAUACAACGUACUACCUGA, which “pre-steady-state target cleavage rate” value [1] is on record?
Answer: Its value is 0.0157 ± 0.0045.

Question: And the “pre-steady-state target cleavage rate” value [2]?
Answer: The value was 0.0041 ± 0.0012.

Question: With GGAGAGGAUACUAUACAAGCUACUACCACA as the sequence, how does the “pre-steady-state target cleavage rate” value [1] read?
Answer: Its value is 0.243 ± 0.019.

Question: What about the “pre-steady-state target cleavage rate” value [2] of the same sequence?
Answer: The value was 0.00317 ± 0.0019.

Question: Which results are given for GGAGAGGAUACUAAACAACGUACUACCUCA?
Answer: pre-steady-state target cleavage rate [1]: 0.013 ± 0.0022; pre-steady-state target cleavage rate [2]: 0.00367 ± 0.002

Question: GGAGUGGAUACUAUACAUCGUACUACCUCA was tested. Which “pre-steady-state target cleavage rate” value [1] did it give?
Answer: Its value is 0.0624 ± 0.0061.

Question: What about the “pre-steady-state target cleavage rate” value [2] of the same sequence?
Answer: The value was 0.0051 ± 0.0023.

Question: What does the source list for GGAGACCAUUCUAUACAACCUACUACCACA?
Answer: pre-steady-state target cleavage rate [1]: 0.159 ± 0.018; pre-steady-state target cleavage rate [2]: 0.00335 ± 0.0031

Question: For GGAGACCUUACUAUCCAACCUACUACCUCA, which “pre-steady-state target cleavage rate” value [1] is on record?
Answer: The value was 0.17 ± 0.018.

Question: What about the “pre-steady-state target cleavage rate” value [2] of the same sequence?
Answer: Its value is 0.0791 ± 0.034.

Question: For GGAGACCUUACUAUACAACCUACUACCCA, which “pre-steady-state target cleavage rate” value [1] is on record?
Answer: The value was 0.0955 ± 0.016.

Question: What about the “pre-steady-state target cleavage rate” value [2] of the same sequence?
Answer: Its value is 0.00518 ± 0.0043.
